Test results reported in ChEMBL document CHEMBL3988442, “University of Dundee, Small-Polar-MMV Screening Library” (2021).
For some of these results: Results with a measured potency or affinity are listed apart.

Tests used:
Design in all cases: scale not given: direction of the effect not stated beside the values
[1] = target: Protein translocase subunit SecA (Escherichia coli (strain K12)) (UniProt P10408); assay: Assay to Identify E. coli SecA ATPase Inhibitors; assay type: functional; conditions: 30 µM
Chain of Protein translocase subunit SecA (Escherichia coli (strain K12)) (P10408 whole entry): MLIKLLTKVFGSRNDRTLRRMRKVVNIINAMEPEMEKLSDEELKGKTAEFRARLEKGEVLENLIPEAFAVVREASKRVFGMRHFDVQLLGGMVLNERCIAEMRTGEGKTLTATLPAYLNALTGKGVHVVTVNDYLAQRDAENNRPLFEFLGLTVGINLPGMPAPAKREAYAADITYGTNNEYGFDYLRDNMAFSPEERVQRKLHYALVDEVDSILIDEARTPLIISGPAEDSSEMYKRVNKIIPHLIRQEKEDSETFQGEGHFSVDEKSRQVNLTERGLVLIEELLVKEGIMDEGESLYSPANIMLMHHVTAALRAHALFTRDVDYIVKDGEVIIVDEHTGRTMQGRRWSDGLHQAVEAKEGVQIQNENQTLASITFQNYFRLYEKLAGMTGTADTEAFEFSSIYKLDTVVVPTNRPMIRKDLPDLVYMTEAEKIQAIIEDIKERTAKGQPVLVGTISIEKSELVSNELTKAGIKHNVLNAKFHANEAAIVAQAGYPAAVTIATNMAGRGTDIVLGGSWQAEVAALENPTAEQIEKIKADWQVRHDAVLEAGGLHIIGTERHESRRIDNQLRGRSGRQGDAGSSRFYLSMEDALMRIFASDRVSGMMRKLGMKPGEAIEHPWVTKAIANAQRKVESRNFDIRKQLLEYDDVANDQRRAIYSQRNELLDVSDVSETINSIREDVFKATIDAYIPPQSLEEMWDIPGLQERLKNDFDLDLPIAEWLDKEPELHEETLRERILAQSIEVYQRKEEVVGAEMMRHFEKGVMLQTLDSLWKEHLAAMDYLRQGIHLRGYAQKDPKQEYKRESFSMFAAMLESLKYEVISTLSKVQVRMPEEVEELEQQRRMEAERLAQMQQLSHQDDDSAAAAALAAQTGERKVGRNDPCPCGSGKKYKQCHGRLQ

[2] = target: T1, Ubiquitin-activating enzyme e1, putative (Leishmania donovani (strain BPK282A1)) (UniProt E9BSI1); assay: Leishmania donovani Ubiquitin Activating Enzyme (LdE1); assay type: functional; conditions: 30 µM
T1 sequence (whole entry): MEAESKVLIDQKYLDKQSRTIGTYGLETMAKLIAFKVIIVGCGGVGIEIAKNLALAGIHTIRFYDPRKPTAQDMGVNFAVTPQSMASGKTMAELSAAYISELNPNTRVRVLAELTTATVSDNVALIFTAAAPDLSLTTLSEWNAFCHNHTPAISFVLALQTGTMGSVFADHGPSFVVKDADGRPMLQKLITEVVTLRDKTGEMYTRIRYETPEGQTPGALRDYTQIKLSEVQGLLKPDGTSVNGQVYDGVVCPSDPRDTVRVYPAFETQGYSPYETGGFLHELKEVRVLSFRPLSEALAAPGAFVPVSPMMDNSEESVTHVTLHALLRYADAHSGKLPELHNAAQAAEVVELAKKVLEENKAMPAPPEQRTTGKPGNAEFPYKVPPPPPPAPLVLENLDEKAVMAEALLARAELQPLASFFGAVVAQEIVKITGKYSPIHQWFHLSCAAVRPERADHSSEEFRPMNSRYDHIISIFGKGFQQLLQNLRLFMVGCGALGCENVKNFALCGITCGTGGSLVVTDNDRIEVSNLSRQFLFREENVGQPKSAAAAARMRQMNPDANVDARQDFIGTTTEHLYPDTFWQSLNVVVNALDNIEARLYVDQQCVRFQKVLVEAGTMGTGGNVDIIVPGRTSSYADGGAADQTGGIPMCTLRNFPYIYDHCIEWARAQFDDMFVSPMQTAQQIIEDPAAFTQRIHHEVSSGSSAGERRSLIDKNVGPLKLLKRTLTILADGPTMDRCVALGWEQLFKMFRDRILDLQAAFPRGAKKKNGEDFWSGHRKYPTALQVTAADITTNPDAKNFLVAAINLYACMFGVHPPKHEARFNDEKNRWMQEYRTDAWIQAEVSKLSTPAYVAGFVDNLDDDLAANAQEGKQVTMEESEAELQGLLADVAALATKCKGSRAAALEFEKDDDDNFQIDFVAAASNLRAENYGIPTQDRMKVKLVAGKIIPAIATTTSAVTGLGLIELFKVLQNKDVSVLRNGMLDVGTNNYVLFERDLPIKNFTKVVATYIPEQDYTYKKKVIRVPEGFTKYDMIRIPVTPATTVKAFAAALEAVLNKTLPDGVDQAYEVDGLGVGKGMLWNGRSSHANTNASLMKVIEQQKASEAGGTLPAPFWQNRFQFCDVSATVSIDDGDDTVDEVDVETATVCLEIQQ

[3] = target: AMP-activated protein kinase, AMPK (Homo sapiens) (UniProt P54646+O43741+P54619+Q9UGJ0+Q9Y478+Q13131+Q9UGI9); assay: AMP-dependent Kinase enzyme assay. An in vitro enzyme assay that detects ADP turnover that is directly proportional to AMPK activity. This uses naive AMPK that is activated during the assay with MK-8722; assay type: functional; conditions: 30 µM
[4] = target: Sialic acid-binding Ig-like lectin 9 (Homo sapiens) (UniProt Q9Y336); assay: Hs-Siglec9 ALPHAscreen SOP 20170721; conditions: 10 µM
Chain of Sialic acid-binding Ig-like lectin 9 (Homo sapiens) (Q9Y336 whole entry): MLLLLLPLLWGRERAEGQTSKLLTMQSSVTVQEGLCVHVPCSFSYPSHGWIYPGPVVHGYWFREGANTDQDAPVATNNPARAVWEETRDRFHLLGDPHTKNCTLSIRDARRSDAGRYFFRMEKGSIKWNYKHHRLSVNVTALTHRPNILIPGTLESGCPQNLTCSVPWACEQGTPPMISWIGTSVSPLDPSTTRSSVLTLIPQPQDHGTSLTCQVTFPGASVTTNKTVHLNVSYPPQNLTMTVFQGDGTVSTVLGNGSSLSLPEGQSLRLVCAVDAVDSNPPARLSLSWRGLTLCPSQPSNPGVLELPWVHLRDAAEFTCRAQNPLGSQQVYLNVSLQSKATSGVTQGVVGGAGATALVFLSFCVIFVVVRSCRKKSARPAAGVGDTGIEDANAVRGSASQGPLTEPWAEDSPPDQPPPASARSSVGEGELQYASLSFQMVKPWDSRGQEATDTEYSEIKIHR

[5] = tested on: Trypanosoma cruzi; assay: Trypanosoma cruzi phosphomannomutase and mannose-1-phosphate guanylyltransferase assay; assay type: functional; conditions: 10 µM
[6] = target: T2, Arginase-2, mitochondrial (Homo sapiens) (UniProt P78540); assay: in vitro enzyme assay to detect the production of urea directly proportional to the activity of Arginase II; assay type: functional; conditions: 33.3 µM; further: in the data most compounds retested in dose-response had high values
T2 sequence (whole entry): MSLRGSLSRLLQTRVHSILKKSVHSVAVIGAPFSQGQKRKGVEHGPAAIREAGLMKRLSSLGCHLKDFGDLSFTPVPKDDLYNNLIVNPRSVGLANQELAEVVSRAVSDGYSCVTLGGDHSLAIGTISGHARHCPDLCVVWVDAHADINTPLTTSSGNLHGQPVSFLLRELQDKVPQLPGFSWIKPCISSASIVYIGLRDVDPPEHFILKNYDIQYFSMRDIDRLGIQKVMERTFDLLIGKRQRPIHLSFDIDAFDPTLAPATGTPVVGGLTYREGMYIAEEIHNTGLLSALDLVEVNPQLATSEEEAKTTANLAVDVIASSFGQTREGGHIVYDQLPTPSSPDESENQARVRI

[7] = target: T3, Proteasome subunit beta (Trypanosoma cruzi) (UniProt O96673); assay: Trypanosoma cruzi proteasome chymotrypsin-like activity (TcProtChymo) assay.; further: in the data most compounds retested in dose-response had high values; assay type: functional; conditions: 9.37 µM
T3 sequence (whole entry): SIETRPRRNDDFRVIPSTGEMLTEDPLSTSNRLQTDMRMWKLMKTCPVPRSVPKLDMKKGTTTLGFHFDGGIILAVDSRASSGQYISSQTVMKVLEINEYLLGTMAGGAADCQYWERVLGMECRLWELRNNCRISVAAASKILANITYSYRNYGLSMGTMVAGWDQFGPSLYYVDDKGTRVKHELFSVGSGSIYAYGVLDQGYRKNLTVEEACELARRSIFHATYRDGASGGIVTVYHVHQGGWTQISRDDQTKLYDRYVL

[8] = species on record: Homo sapiens; assay: To identify inhibition of the IFN signalling (Jak-Stat) pathway via expression of an eGFP reporter gene under the control of an IFN-stimulated response element (ISRE) containing MxA promoter.; assay type: functional; conditions: 30 µM
[9] = target: T4, Tyrosyl-tRNA synthetase, putative (Trypanosoma cruzi (strain CL Brener)) (UniProt Q4DSP6); assay: Trypanosoma cruzi tyrosyl tRNA synthetase (TcYRS) _High Tyrosine SOP; assay type: functional; conditions: 30 µM; further: in the data most compounds retested in dose-response had high values
T4 sequence (whole entry): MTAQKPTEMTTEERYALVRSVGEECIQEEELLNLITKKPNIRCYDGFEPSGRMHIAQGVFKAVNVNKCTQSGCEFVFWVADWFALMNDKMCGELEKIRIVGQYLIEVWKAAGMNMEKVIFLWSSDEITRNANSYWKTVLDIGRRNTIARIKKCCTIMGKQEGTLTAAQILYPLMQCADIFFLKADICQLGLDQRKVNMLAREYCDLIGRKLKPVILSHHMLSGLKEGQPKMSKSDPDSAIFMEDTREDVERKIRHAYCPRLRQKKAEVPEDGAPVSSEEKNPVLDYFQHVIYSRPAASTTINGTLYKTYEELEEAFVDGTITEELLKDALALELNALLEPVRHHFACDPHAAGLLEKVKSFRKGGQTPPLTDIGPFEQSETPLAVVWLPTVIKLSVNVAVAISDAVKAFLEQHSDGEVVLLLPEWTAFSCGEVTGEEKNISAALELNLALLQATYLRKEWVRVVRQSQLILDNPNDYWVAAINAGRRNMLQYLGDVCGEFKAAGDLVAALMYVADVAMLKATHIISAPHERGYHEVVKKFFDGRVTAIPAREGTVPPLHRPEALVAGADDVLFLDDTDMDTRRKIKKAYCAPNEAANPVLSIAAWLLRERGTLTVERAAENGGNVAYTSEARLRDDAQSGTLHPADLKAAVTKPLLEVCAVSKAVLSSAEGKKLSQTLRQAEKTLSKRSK

[10] = target: T4, Tyrosyl-tRNA synthetase, putative (Trypanosoma cruzi (strain CL Brener)); assay: Trypanosoma cruzi tyrosyl tRNA synthetase (TcYRS) SOP; assay type: functional; conditions: 30 µM
[11] = target: Chromo domain-containing protein 1 (Saccharomyces cerevisiae (strain ATCC 204508 / S288c) (Baker's yeast)) (UniProt P32657); assay: ScCHD-1 Enzyme Inhibition Assay; assay type: functional; conditions: 30 µM; further: in the data most compounds retested in dose-response had high values
Chain of Chromo domain-containing protein 1 (Saccharomyces cerevisiae (strain ATCC 204508 / S288c) (Baker's yeast)) (P32657 whole entry, the tested form may be a part): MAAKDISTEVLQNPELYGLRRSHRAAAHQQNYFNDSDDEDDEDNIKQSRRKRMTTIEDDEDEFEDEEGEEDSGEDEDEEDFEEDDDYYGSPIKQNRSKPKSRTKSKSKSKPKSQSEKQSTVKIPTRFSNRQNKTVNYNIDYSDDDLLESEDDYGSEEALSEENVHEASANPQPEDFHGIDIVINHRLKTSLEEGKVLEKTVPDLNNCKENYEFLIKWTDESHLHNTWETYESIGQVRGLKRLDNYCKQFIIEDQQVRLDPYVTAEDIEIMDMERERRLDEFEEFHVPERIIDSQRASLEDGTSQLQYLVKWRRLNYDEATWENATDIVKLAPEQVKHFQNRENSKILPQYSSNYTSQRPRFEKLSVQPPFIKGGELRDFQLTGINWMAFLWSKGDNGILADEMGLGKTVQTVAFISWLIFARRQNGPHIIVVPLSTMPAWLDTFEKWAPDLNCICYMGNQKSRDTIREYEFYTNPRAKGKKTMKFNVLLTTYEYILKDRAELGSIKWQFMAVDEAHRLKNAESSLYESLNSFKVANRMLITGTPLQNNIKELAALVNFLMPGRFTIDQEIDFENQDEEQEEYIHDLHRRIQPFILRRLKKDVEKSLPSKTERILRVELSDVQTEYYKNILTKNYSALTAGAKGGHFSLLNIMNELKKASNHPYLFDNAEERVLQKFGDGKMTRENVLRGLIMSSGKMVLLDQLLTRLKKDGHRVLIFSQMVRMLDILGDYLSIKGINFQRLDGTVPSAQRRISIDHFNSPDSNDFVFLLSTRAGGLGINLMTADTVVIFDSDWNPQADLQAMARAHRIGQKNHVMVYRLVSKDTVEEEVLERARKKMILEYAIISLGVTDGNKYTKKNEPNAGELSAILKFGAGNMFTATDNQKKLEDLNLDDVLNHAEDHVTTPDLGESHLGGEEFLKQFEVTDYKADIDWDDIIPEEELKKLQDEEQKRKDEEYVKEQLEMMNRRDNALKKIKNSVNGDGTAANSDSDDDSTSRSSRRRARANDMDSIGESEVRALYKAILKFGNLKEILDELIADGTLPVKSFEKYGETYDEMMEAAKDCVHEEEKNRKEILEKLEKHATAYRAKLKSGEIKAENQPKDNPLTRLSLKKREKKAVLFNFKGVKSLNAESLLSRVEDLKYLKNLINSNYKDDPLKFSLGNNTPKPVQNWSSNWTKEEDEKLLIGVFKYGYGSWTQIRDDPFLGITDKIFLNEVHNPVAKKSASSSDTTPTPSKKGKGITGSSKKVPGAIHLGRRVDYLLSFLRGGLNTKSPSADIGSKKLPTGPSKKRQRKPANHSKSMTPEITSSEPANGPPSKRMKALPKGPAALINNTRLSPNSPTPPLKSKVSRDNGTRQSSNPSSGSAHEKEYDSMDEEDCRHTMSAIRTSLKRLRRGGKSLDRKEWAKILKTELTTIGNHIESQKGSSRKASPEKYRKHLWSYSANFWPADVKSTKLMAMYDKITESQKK

## CC(C)c1nccn1C1CCCN(C(=O)c2ccnc(N(C)C)c2)C1 (stereo not given)
[1]
  Percent Effect: -2.97%
[2]
  Percent Effect: -7.79%
[3]
  Percent Effect: -1.67%
[4]
  Percent Effect: -1.25%
[5]
  Percent Effect: 0.0979%
[6]
  Percent Effect: 1.47%
[7]
  Percent Effect: 10.6%
[8]
  Percent Effect: 18.4%
[9]
  Percent Effect: 1.91%
[10]
  Percent Effect: -11.8%
[11]
  Percent Effect: -18.1%

## COCCC1(CO)CCCN(Cc2ccc(F)c(C)c2)C1 (stereo not given)
[1]
  Percent Effect: -3.62%
[2]
  Percent Effect: 0%
[3]
  Percent Effect: -3.75%
[4]
  Percent Effect: -6.12%
[5]
  Percent Effect: -0.88%
[6]
  Percent Effect: -1.24%
[7]
  Percent Effect: 2.15%
[8]
  Percent Effect: -4.5%
[9]
  Percent Effect: 3.23%
[10]
  Percent Effect: 1.24%
[11]
  Percent Effect: 2.9%

## COc1ccnc(N2CCN(C(=O)c3cnn(C)c3C3CC3)CC2)n1
[1]
  Percent Effect: -5.79%
[2]
  Percent Effect: 10.8%
[3]
  Percent Effect: -3.14%
[4]
  Percent Effect: 28.6%
[5]
  Percent Effect: 3.81%
[6]
  Percent Effect: 0.744%
[7]
  Percent Effect: 6.61%
[8]
  Percent Effect: -9.54%
[9]
  Percent Effect: 4.3%
[10]
  Percent Effect: 16.1%
[11]
  Percent Effect: -13.1%

## c1cc(CNCc2ccnc(N3CCOCC3)c2)c2c(c1)OCCO2
[1]
  Percent Effect: -3.35%
[2]
  Percent Effect: 5.41%
[3]
  Percent Effect: -12.3%
[4]
  Percent Effect: 26.3%
[5]
  Percent Effect: 8.31%
[6]
  Percent Effect: 15.1%
[7]
  Percent Effect: 6.27%
[8]
  Percent Effect: 15.7%
[9]
  Percent Effect: 1.07%
[10]
  Percent Effect: 16.1%
[11]
  Percent Effect: -5.85%

## O=C(c1cccnc1O)N(Cc1ccsc1)CC1CCCO1 (stereo not given)
[1]
  Percent Effect: 0.332%
[2]
  Percent Effect: 13.5%
[3]
  Percent Effect: -1.43%
[4]
  Percent Effect: 6.53%
[5]
  Percent Effect: 4.63%
[6]
  Percent Effect: 12.9%
[7]
  Percent Effect: 12.6%
[8]
  Percent Effect: 15.9%
[9]
  Percent Effect: 5.82%
[10]
  Percent Effect: 17.1%
[11]
  Percent Effect: -0.939%
